# Reference: PubChem BioAssay (NCI)
# Compounds without any hit were thinned out: in the full panel of roughly 83,000, 20% have a hit.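 Percent growth is the endpoint: 0 to 100 indicates growth inhibition (40 means 60% inhibition), 0 means no net growth, and negative values indicate cell death.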 Unmarked numbers belong to inactive results. Calls of active or inactive are those of the source. The calls were made as follows: active = growth percent below 10; inactive = the rest.
# Assays:
# Assay in all cases: NCI-60 one-dose screen, 48 h (100 = growth as untreated, 0 = no growth, -100 = all killed)
# Settings in all cases: 10 µM
# HT29 colon = system: HT29 colon
# SNB-75 CNS = system: SNB-75 CNS
# SNB-19 CNS = system: SNB-19 CNS
# U251 CNS = system: U251 CNS
# PC-3 prostate = system: PC-3 prostate
# SK-MEL-5 melanoma = system: SK-MEL-5 melanoma
# UACC-62 melanoma = system: UACC-62 melanoma
# LOX IMVI melanoma = system: LOX IMVI melanoma
# HCT-15 colon = system: HCT-15 colon
# SK-MEL-28 melanoma = system: SK-MEL-28 melanoma
Structure (SMILES),growth (HT29 colon),growth (SNB-75 CNS),growth (SNB-19 CNS),growth (U251 CNS),growth (PC-3 prostate),growth (SK-MEL-5 melanoma),growth (UACC-62 melanoma),growth (LOX IMVI melanoma),growth (HCT-15 colon),growth (SK-MEL-28 melanoma)
COc1ccc(-c2n/c(=C\c3c(O)[nH]c4ccccc34)cc3c2=Nc2ccccc2-3)cc1,-37.1% (active),66.1%,63.1%,-61.4% (active),43.3%,70%,87.3%,2.48% (active),,
O=C(Nc1ccc(Oc2ccc(Nc3nc4ccccc4s3)cc2)cc1)Nc1ccc(Cl)c(Cl)c1,31.7%,44.1%,27.1%,29.5%,23.4%,34.3%,,26.2%,20.7%,45.9%
COC(=O)[C@]12CC[C@@H](C)[C@H](C)[C@@H]1C1=CC[C@@H]3[C@@]4(C)C[C@@H](O)[C@H](O)[C@@](C)(CO)[C@@H]4[C@H](O)C[C@@]3(C)[C@]1(C)CC2,-90.5% (active),-37.7% (active),-23.4% (active),-94.6% (active),-34.5% (active),-95.8% (active),,-93% (active),-51.4% (active),-48.4% (active)
COc1cc(CSc2nc3ccc(C)cc3c(=O)n2-c2ccccc2)cc(OC)c1OC,14.3%,-7.55% (active),57.2%,38.5%,49.1%,20%,,36%,30.1%,52%
CC1(C)Cc2c(cn(Cc3ccccc3)c2-c2ccccc2)-c2oncc21,79.6%,103%,110%,88.9%,86.2%,83.5%,,90.2%,101%,112%
CCOC(=O)c1sc(NC(=O)c2cc(OC)c(OC)c(OC)c2)nc1C,99.8%,98.5%,118%,106%,65.1%,95.6%,,97.3%,96.9%,101%
CC(=O)Oc1ccc(C2=Cc3ccc(OC(C)=O)cc3OC2C)cc1 (centres undefined),93.7%,49%,85.2%,43.3%,66.3%,50.2%,,44.4%,48.4%,62.1%
COc1ccc(-c2nnc(COc3ccc(NC(=O)Nc4cccc(C(F)(F)F)c4)cc3F)o2)cc1,66.8%,79.6%,47.7%,48.1%,46.5%,78.8%,,8.23% (active),46.1%,73.4%
CC(C)CCN(CCCNc1c2c(nc3cc(Cl)ccc13)CCCC2)CCC(C)C,23%,84.4%,90.6%,59.4%,56.8%,57.8%,,51%,44.5%,83.4%
Cc1cc(O)c(C2=NN(c3ccc(S(N)(=O)=O)cc3)C(c3ccc(N(C)C)cc3)C2)c(C)c1Cl (centres undefined),52.7%,78.7%,107%,78.3%,13.6%,79.6%,,82.8%,80.5%,90.2%
Fc1ccc2[nH]c3c(NCCCN4CCOCC4)ncnc3c2c1,66.1%,-0.656% (active),91.7%,41.1%,83%,92.2%,,69.1%,91.1%,104%
COc1ccc(S(=O)(=O)Nc2cc(/C=C\c3cc(OC)c(OC)c(OC)c3)ccc2OC)cc1,-13.4% (active),-2.76% (active),55.1%,0.353% (active),-2.4% (active),-20.1% (active),27.8%,19.3%,,48.8%
COc1cccc(-c2nnc(COc3ccc(-c4nc5ccccc5[nH]4)cc3OC)o2)c1,96.1%,109%,98.1%,97%,97.7%,67.4%,95.1%,104%,,98.1%
COCc1cc2c(cc1Br)OCO2,106%,87.1%,105%,99.1%,86.8%,107%,100%,95.6%,,99.1%
CC(=O)Oc1c(C)c(C)c2c(c1C)CCC(C)(CC(=O)OCCCCCCCCCCC[P+](c1ccccc1)(c1ccccc1)c1ccccc1)O2 (centres undefined),-53.9% (active),-47.8% (active),-78.8% (active),-93.1% (active),-51% (active),-96.7% (active),-86.1% (active),-92.6% (active),,-86.9% (active)
O=S(=O)(NC1c2ccccc2Oc2ccccc21)c1ccccc1,92.2%,88.4%,105%,91.9%,88.2%,102%,97.8%,87.5%,,101%
COc1cc(CSc2nc3ccc(C)cc3c(=O)n2Cc2ccccc2)cc(OC)c1OC,10.5%,-4.08% (active),58.1%,33.1%,45.9%,17.8%,21.4%,39.8%,,52%
NC(=O)C1CCCN(Cc2c[nH]c3ccccc23)C1 (centres undefined),95.6%,85.9%,103%,95.2%,91.2%,99.6%,104%,90.1%,,110%
COc1cccc2c1O/C(=C\c1ncc([N+](=O)[O-])n1C)C2=O,-20.7% (active),39.2%,-2.3% (active),-11.7% (active),-21.2% (active),-92.4% (active),-77.7% (active),-58.8% (active),,-25.4% (active)
O=C(COc1ccc(Cl)cc1Cl)Oc1coc(CSc2nc3ccccc3s2)cc1=O,114%,112%,103%,97.3%,106%,-78% (active),70.5%,90.5%,,131%
CCOC(=O)C(=O)Cc1cccnn1,101%,78%,102%,96.8%,91.7%,108%,99.7%,99.5%,,108%
NCCNc1ccc2cc(-c3nc4ccccc4[nH]3)c(=O)oc2c1,108%,85.1%,105%,94.9%,79.7%,93.5%,87.4%,85%,,93.7%
O=C(NC1CCCC1)c1ccc(N2CCC(NCc3cccc(C(F)(F)F)c3)CC2)cc1,36.7%,85.3%,105%,82.9%,83.3%,79.5%,104%,89.7%,,108%
COC(=O)c1cnc2c(c1)Oc1ccc(Cl)cc1-c1cc(C)nn1-2,82.5%,91.7%,62%,50.4%,95.1%,88.1%,74.7%,60.2%,,96.4%
Nc1ncncc1-c1ccc(F)cc1,113%,85.3%,106%,103%,103%,104%,107%,98.7%,,115%

Structure (SMILES),growth (HT29 colon),growth (SNB-75 CNS),growth (SNB-19 CNS),growth (U251 CNS),growth (PC-3 prostate),growth (SK-MEL-5 melanoma),growth (UACC-62 melanoma),growth (LOX IMVI melanoma),growth (HCT-15 colon),growth (SK-MEL-28 melanoma)
Cc1ccccc1C1=N[C@@H](Cc2ccccc2)C(=O)c2c(nc3ccccn23)N1,115%,70.8%,109%,100%,89.4%,103%,103%,91.7%,,113%
COc1cc(OC)cc(N2CCN(C(=O)Nc3nc4cc(F)ccc4nc3OC)CC2)c1,3.96% (active),27.9%,28.7%,17.5%,22.4%,-42.2% (active),47.9%,23.6%,,77.1%
C[C@@H]1C(=O)N(C[C@H](Cc2ccccc2)NC(=O)OCc2ccccc2)[C@]1(Cc1ccccc1)C(=O)OCc1ccccc1,43.7%,52.5%,56.7%,35.2%,10.4%,13.2%,40.7%,36.5%,,66.9%
O=C(Nc1cccc(Cl)c1)OCC(COC(=O)Nc1cccc(Cl)c1)(COC(=O)Nc1cccc(Cl)c1)[N+](=O)[O-],32%,49.9%,42.8%,34.7%,24.1%,44.2%,31.9%,15.6%,,51.1%
COc1ccc(-c2nsc3c2NC(=O)CC3c2ccc(Cl)cc2)cc1 (centres undefined),89.8%,91.2%,95.9%,93.3%,82%,81.8%,73.4%,90.4%,,103%
COc1cc2nc(Sc3sc(N)nc3C)n(-c3ccc(Oc4ccccc4)cc3)c(=O)c2cc1OC,75%,86.7%,105%,87.6%,65.2%,76.8%,81.4%,78.3%,,
O=C1CC[C@@H](C(=O)N[C@H]2CSSC[C@@H](C(=O)N/C=C/c3ccc(O)cc3)NC(=O)[C@H](Cc3ccccc3)NC(=O)[C@@H]3CCCN3C(=O)[C@@H]3CCCN3C2=O)N1,99.8%,100%,94.4%,96.2%,87.3%,97.5%,99.7%,94.5%,,101%
Cc1cc(C)c(C(=O)OC(C)CNC2CCCCC2)c(C)c1 (centres undefined),90.5%,92.1%,97.5%,97.8%,93.9%,101%,103%,88.3%,,105%
COc1cccc2c1C(=O)c1c(O)c3c(c(O)c1C2=O)C[C@@](O)(C(=O)COC(=O)c1cccnc1)C[C@@H]3OC1CC(N)C(O)C(C)O1 (some centres undefined),-29.5% (active),-75% (active),5.16% (active),-14.4% (active),-41.8% (active),-49.1% (active),-88.4% (active),0.723% (active),,-13.8% (active)
CC(C)c1ncc(CO)n1Cc1c(Cl)cccc1Cl,99.4%,91.6%,142%,101%,94.4%,100%,108%,104%,,120%
CCOC(=O)c1ccc(NC(=O)Nc2nncs2)cc1,1.75% (active),19.6%,58.3%,17.3%,20.7%,-21.2% (active),31.2%,13%,,42.2%
CN(C1c2ccccc2Oc2ccccc21)S(=O)(=O)c1cc(Cl)ccc1Cl,20.5%,56.2%,65.7%,43.8%,54.5%,39.3%,32.6%,50.3%,,67%
O=C(O)c1cc(C(F)(F)F)cc(C(F)(F)F)c1,100%,97.6%,118%,103%,97.7%,109%,108%,99.7%,,103%
COc1ccc(C(=O)c2sc3nc(-c4cccs4)ccc3c2N)cc1OC,14%,52.1%,71.7%,59%,39%,24.3%,59%,55%,,59.2%
COc1ccc(-c2cc(=O)n(-c3nc4ccccc4[nH]3)[nH]2)cc1OC,109%,60.2%,63.2%,45.9%,62.5%,62.7%,31%,61.8%,,84%
C#CCNCCN1C(=O)c2ccc3c4c(ccc(c24)C1=O)C(=O)N(CCNCC#C)C3=O,2.13% (active),75.4%,46%,29.5%,47.7%,-81.3% (active),16.7%,-3.21% (active),,83.9%
N#CN1CC[C@H](C(=O)Nc2ncc(-c3ccccc3)s2)C1,-35.6% (active),-43.8% (active),12.4%,2.64% (active),11.1%,-56% (active),-37.1% (active),4.1% (active),,5.29% (active)
C=C[C@]1(C)C=C2C(=O)[C@@]3(O)OC(=O)[C@@]4(CCCC(C)(C)[C@H]34)[C@@]2(O)CC1,-2.72% (active),-78.8% (active),26.5%,-94% (active),-74.7% (active),-99.1% (active),-87.2% (active),-96.7% (active),,-98.8% (active)
COc1ccc(COC(=O)CC(C)C)cc1,96.1%,91.9%,103%,92.7%,94.4%,93.4%,99.3%,97.1%,,110%
O=C(CCCC(=O)N/N=C/c1cc(Cl)ccc1O)N/N=C\c1cc(Cl)ccc1O,55.4%,58.9%,48.1%,21%,24%,-1.89% (active),-16.9% (active),7.26% (active),,35.8%
N/C(=N\O)c1cn(C2OC(CO)C(O)C2O)c2ncnc(N)c12 (centres undefined),7.04% (active),-7.06% (active),16.5%,10.7%,4.66% (active),-43% (active),-68.2% (active),-63.2% (active),,-53.3% (active)
O=c1cc(CSc2nnc(-c3ccccc3)n2-c2ccc(F)cc2)c2ccc3ccccc3c2o1,96.4%,92.9%,99.1%,98.8%,79%,79%,83.2%,90.3%,,104%
CNC(=O)c1cc(Oc2ccc(NC(=O)Nc3ccc(Cl)c(C(C)(C)C)c3)c(F)c2)ccn1,25.9%,104%,60%,52%,37.7%,-23.2% (active),16%,16.6%,,34.8%
O=C(c1ccccc1)C(Sc1ccccc1)c1ccccc1 (centres undefined),45.6%,101%,110%,79.4%,73%,108%,83.5%,74.5%,,94.1%
